Laboratory results reported in PubChem BioAssay (Tox21).
Results filed as inconclusive are left out. The source made the active and inactive calls. Unless noted, the call rests on the fitted dose curve; in most records, active means well fitted curve in the direction sought with a large enough effect in the repeat runs; inconclusive means weak or mixed curves; inactive means no such curve, though single readings can be large; an effect the other way counts as inactive or inconclusive.

Assays:
[1] = qHTS assay to identify small molecule agonists of the estrogen related receptor (ERR) signaling pathway from Tox21 library (AID 1224849; calls by dose curve; further: nearly all actives have a fitted effect of over 15% in size); conditions: ERR reporter cell line, ONE-Glo luciferase, 18 h; series mostly up to 92.4 µM
Summary of the method: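 ERR reporter cell line (NTP) seeded, rested 6 h at 37 C/5% CO2, then pinned with Tox21 compounds in DMSO. After 18 h at 37 C, ONE-Glo luciferase luminescence was read following 30 min at room temperature.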

[2] = qHTS RealTime-Glo MT Cell Viability Assay in HepG2 cells - 24 hour (AID 1224867); conditions: RealTime-Glo luminescence; series mostly up to 76.8 µM; further: nearly all actives have a fitted effect of over 50% in size
Summary of the method: (§1)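 Compound treatment began 5 h after plating HepG2 cells (600/well) with NanoLuc luciferase and prosubstrate. Plates stayed at 37 C for 40 h; luminescence was captured at six time points, 0 h through 40 h.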

[3] = qHTS RealTime-Glo MT Cell Viability Assay in HEK293 cells - 32 hour (AID 1224868); conditions: RealTime-Glo luminescence; series mostly up to 76.8 µM; further: top concentration of the series differs between compounds; nearly all actives have a fitted effect of over 50% in size
Summary of the method: (§2)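 Quantitative high-throughput screen of the Tox21 10K library in HEK293: cells and RealTime-Glo reagents plated together, compound added at 5 h, luminescence monitored through 40 h at 37 C.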

[4] = A CellTox Green Cytotoxicity Assay to monitor cytotoxicity in HEK293 cells - 0 hour (AID 1224869); conditions: CellTox Green fluorescence; series mostly up to 76.8 µM; further: nearly all actives have a fitted effect of over 50% in size
Summary of the method: (§3)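 HEK293 cells premixed with CellTox Green dye were seeded at 600 cells/well and left 5 h at 37 C/5% CO2 before pin transfer of 23 nL compound in DMSO. Fluorescence from dye bound to dead-cell DNA was read during 40 h treatment.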

[5] = qHTS RealTime-Glo MT Cell Viability Assay in HepG2 cells - 40 hour (AID 1224870); conditions: RealTime-Glo luminescence; series mostly up to 76.8 µM; further: nearly all actives have a fitted effect of over 50% in size
Summary of the method: (§4)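 Real-time viability: cells seeded at 600 per well together with NanoLuc and cell-permeant prosubstrate, compounds added after 5 h incubation. Luminescence tracked at 0, 8, 16, 24, 32 and 40 h of exposure.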

[6] = A CellTox Green Cytotoxicity Assay to monitor cytotoxicity in HEK293 cells - 40 hour (AID 1224871); conditions: CellTox Green fluorescence; series mostly up to 76.8 µM; further: nearly all actives have a fitted effect of over 45% in size
Summary of the method: as §3

[7] = qHTS RealTime-Glo MT Cell Viability Assay in HEK293 cells - 16 hour (AID 1224872); conditions: RealTime-Glo luminescence; series mostly up to 76.8 µM
Summary of the method: as §2

[8] = qHTS RealTime-Glo MT Cell Viability Assay in HepG2 cells - 8 hour (AID 1224873); conditions: RealTime-Glo luminescence; series mostly up to 76.8 µM; further: nearly all actives have a fitted effect of over 55% in size
Summary of the method: as §4

[9] = qHTS RealTime-Glo MT Cell Viability Assay in HEK293 cells - 40 hour (AID 1224874); conditions: RealTime-Glo luminescence; max response: active compounds read low; further: nearly all actives have a fitted effect of over 50% in size
Summary of the method: (§5)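 HEK293 cells mixed with RealTime-Glo reagents (NanoLuc plus cell-permeant prosubstrate) at 600 cells/well, preincubated 5 h at 37 C/5% CO2, then given 23 nL compound in DMSO. Nonlytic luminescence from viable cells was read at 0, 8, 16, 24, 32 and 40 h.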

[10] = A CellTox Green Cytotoxicity Assay to monitor cytotoxicity in HepG2 cells - 16 hour (AID 1224876); conditions: CellTox Green fluorescence; series mostly up to 76.8 µM; further: nearly all actives have a fitted effect of over 45% in size
Summary of the method: (§6)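 HepG2 cells were seeded together with the CellTox Green dye at 600 cells/well, left 5 h at 37 C/5% CO2, then given compounds in DMSO. Fluorescence from dye bound to dead-cell DNA was read repeatedly over 40 h of treatment at 37 C.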

[11] = qHTS RealTime-Glo MT Cell Viability Assay in HepG2 cells - 32 hour (AID 1224877); conditions: RealTime-Glo luminescence; series mostly up to 76.8 µM; further: nearly all actives have a fitted effect of over 55% in size
Summary of the method: as §1

[12] = A CellTox Green Cytotoxicity Assay to monitor cytotoxicity in HepG2 cells - 24 hour (AID 1224878); conditions: CellTox Green fluorescence; series mostly up to 76.8 µM; further: nearly all actives have a fitted effect of over 45% in size
Summary of the method: as §6

[13] = A CellTox Green Cytotoxicity Assay to monitor cytotoxicity in HepG2 cells - 40 hour (AID 1224879); conditions: CellTox Green fluorescence; series mostly up to 76.8 µM; further: nearly all actives have a fitted effect of over 40% in size
Summary of the method: as §6

[14] = qHTS RealTime-Glo MT Cell Viability Assay in HEK293 cells - 0 hour (AID 1224880); conditions: RealTime-Glo luminescence; series mostly up to 76.8 µM; further: top concentration of the series differs between compounds; nearly all actives have a fitted effect of over 45% in size
Summary of the method: as §5

[15] = A CellTox Green Cytotoxicity Assay to monitor cytotoxicity in HEK293 cells - 32 hour (AID 1224881); conditions: CellTox Green fluorescence; series mostly up to 76.8 µM; further: nearly all actives have a fitted effect of over 40% in size
Summary of the method: as §3

[16] = A CellTox Green Cytotoxicity Assay to monitor cytotoxicity in HepG2 cells - 0 hour (AID 1224882); conditions: CellTox Green fluorescence; series mostly up to 76.8 µM; further: nearly all actives have a fitted effect of over 35% in size
Summary of the method: as §6

[17] = A CellTox Green Cytotoxicity Assay to monitor cytotoxicity in HepG2 cells - 32 hour (AID 1224883); conditions: CellTox Green fluorescence; series mostly up to 76.8 µM; further: nearly all actives have a fitted effect of over 50% in size
Summary of the method: as §6

[18] = A CellTox Green Cytotoxicity Assay to monitor cytotoxicity in HEK293 cells - 8 hour (AID 1224884); conditions: CellTox Green fluorescence; series mostly up to 76.8 µM; further: nearly all actives have a fitted effect of over 35% in size
Summary of the method: as §3

[19] = qHTS RealTime-Glo MT Cell Viability Assay in HepG2 cells - 16 hour (AID 1224885); conditions: RealTime-Glo luminescence; series mostly up to 76.8 µM; further: nearly all actives have a fitted effect of over 50% in size
Summary of the method: as §1

[20] = A CellTox Green Cytotoxicity Assay to monitor cytotoxicity in HEK293 cells - 24 hour (AID 1224875); conditions: CellTox Green fluorescence; series mostly up to 76.8 µM; further: nearly all actives have a fitted effect of over 45% in size
Summary of the method: as §3
On the % scale 0 is the no-effect control and ±100 the full control effect.

CCCCCCCCOC(C)=O
inactive: outcome [1] | outcome [2] | Potency [3] | Potency [4] | outcome [5] | Potency [6] | Potency [7] | outcome [8] | max response [9] 7.81% | Potency [10] | outcome [11] | Potency [12] | Potency [13] | outcome [14] | Potency [15] | Potency [16] | Potency [17] | Potency [18] | outcome [19]

C[CH2][Ge]([Cl])([CH2]C)[CH2]C
inactive: outcome [1] | outcome [2] | Potency [3] | Potency [4] | outcome [5] | Potency [6] | Potency [7] | outcome [8] | max response [9] 1.99% | Potency [10] | outcome [11] | Potency [12] | Potency [13] | outcome [14] | Potency [15] | Potency [16] | Potency [17] | Potency [18] | outcome [19]

C1CCN2C[C@@H]3C[C@@H](CN4CCCC[C@@H]34)[C@H]2C1
inactive: outcome [1] | outcome [2] | Potency [3] | Potency [4] | outcome [5] | Potency [6] | Potency [7] | outcome [8] | max response [9] 1.31% | Potency [20] | Potency [10] | outcome [11] | Potency [12] | Potency [13] | outcome [14] | Potency [15] | Potency [16] | Potency [17] | Potency [18] | outcome [19]

NC(=O)NC(=O)Cc1ccccc1
inactive: outcome [1] | outcome [2] | Potency [3] | Potency [4] | outcome [5] | Potency [6] | Potency [7] | outcome [8] | max response [9] 3.75% | Potency [10] | outcome [11] | Potency [12] | Potency [13] | outcome [14] | Potency [15] | Potency [16] | Potency [17] | Potency [18] | outcome [19]

Nc1ccc(C(=O)OCC(O)CO)cc1 (stereo not drawn)
inactive: outcome [1] | outcome [2] | Potency [3] | Potency [4] | outcome [5] | Potency [6] | Potency [7] | outcome [8] | max response [9] 2.88% | Potency [20] | Potency [10] | outcome [11] | Potency [12] | Potency [13] | outcome [14] | Potency [15] | Potency [16] | Potency [17] | Potency [18] | outcome [19]

O=[Si]=O
inactive: outcome [1] | outcome [2] | Potency [3] | Potency [4] | outcome [5] | Potency [6] | Potency [7] | outcome [8] | max response [9] 0.247% | Potency [20] | Potency [10] | outcome [11] | Potency [12] | Potency [13] | outcome [14] | Potency [15] | Potency [16] | Potency [17] | Potency [18] | outcome [19]

CC(C)SCc1ccco1
inactive: outcome [1] | outcome [2] | Potency [3] | Potency [4] | outcome [5] | Potency [6] | Potency [7] | outcome [8] | max response [9] 4.71% | Potency [20] | Potency [10] | outcome [11] | Potency [12] | Potency [13] | outcome [14] | Potency [15] | Potency [17] | Potency [18] | outcome [19]

CC(=O)Nc1ccc(C)cc1
inactive: outcome [1] | outcome [2] | Potency [3] | Potency [4] | outcome [5] | Potency [6] | Potency [7] | outcome [8] | max response [9] -5.67% | Potency [10] | outcome [11] | Potency [12] | Potency [13] | outcome [14] | Potency [15] | Potency [16] | Potency [17] | Potency [18] | outcome [19]

Cc1ccccc1C
inactive: outcome [1] | outcome [2] | Potency [3] | Potency [4] | outcome [5] | Potency [6] | Potency [7] | outcome [8] | max response [9] 13.2% | Potency [20] | Potency [10] | outcome [11] | Potency [12] | Potency [13] | outcome [14] | Potency [15] | Potency [16] | Potency [17] | Potency [18] | outcome [19]

C=C(C)C(=O)OCCCCCCOC(=O)C(=C)C
inactive: outcome [1] | outcome [2] | Potency [3] | Potency [4] | outcome [5] | Potency [6] | Potency [7] | outcome [8] | max response [9] 6.48% | Potency [20] | Potency [10] | outcome [11] | Potency [12] | Potency [13] | outcome [14] | Potency [15] | Potency [17] | Potency [18] | outcome [19]

Cc1ccccc1OCC1CO1 (stereo not drawn)
inactive: outcome [1] | outcome [2] | Potency [3] | Potency [4] | outcome [5] | Potency [6] | Potency [7] | outcome [8] | max response [9] -1.66% | Potency [20] | Potency [10] | outcome [11] | Potency [12] | Potency [13] | outcome [14] | Potency [15] | Potency [16] | Potency [17] | Potency [18] | outcome [19]

Cc1nc(C)nc(N2C[C@@H](C)N(c3ccnc([C@@H](C)O)n3)[C@@H](C)C2)n1
inactive: outcome [1] | outcome [2] | Potency [3] | Potency [4] | outcome [5] | Potency [6] | Potency [7] | outcome [8] | max response [9] 9.39% | Potency [10] | outcome [11] | Potency [12] | Potency [13] | outcome [14] | Potency [15] | Potency [16] | Potency [17] | Potency [18] | outcome [19]

FC(F)(F)c1ccc(Cl)cc1Cl
inactive: outcome [1] | outcome [2] | Potency [3] | Potency [4] | outcome [5] | Potency [6] | Potency [7] | outcome [8] | max response [9] 6.78% | Potency [20] | Potency [10] | outcome [11] | Potency [12] | Potency [13] | outcome [14] | Potency [15] | Potency [16] | Potency [17] | Potency [18] | outcome [19]

O=C1c2ccccc2-c2ccccc21
inactive: outcome [1] | outcome [2] | Potency [3] | Potency [4] | outcome [5] | Potency [6] | Potency [7] | outcome [8] | max response [9] 1.19% | Potency [20] | Potency [10] | outcome [11] | Potency [12] | Potency [13] | outcome [14] | Potency [15] | Potency [16] | Potency [17] | Potency [18] | outcome [19]
